DT40 TDP1 no CPT: qHTS for Inhibitors of human tyrosyl-DNA phosphodiesterase 1 (TDP1): qHTS in cells in absence of CPT; DT40 Tdp1-/- hTDP1 cells, no CPT, ATP luminescence, 48 h; Potency, µM (series often up to 46.2 µM), without a hit: top-dose activity change, negative = growth inhibition, actives largely listed as inhibitors; 420,000 compounds, 15% hits; note: potency is the fitted concentration of half-maximal effect; % is set by controls: 0 for no effect and ±100 for the full control effect; nearly all actives have a fitted effect of over 55% in size
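DT40 Tdp1-/-;hTDP1 cells, no CPT (DMSO vehicle only), 400 cells/well; compounds pin-transferred; ≥48 hr, 37 °C; CellTiter-Glo 30 min RT dark, luminescence read.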
DRD3 antagonist: qHTS of D3 Dopamine Receptor Antagonist: qHTS; D3R cells, DiscoveRx beta-arrestin luminescence, antagonist mode; hits give low values; max response, negative = inhibition, %; 360,000 compounds, 2.5% hits; in the data active = max response below about -50%; inconclusive = no clear call, values can overlap the other calls; note: % is set by controls: 0 for no effect and ±100 for the full control effect
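Cells expressing the human receptor were seeded at 1500 cells/well, incubated overnight at 37 degrees C in 5% CO2, then exposed to library compounds with dopamine controls for 90 minutes at 37 degrees C before luminescent detection.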
DRD3 agonist: qHTS of D3 Dopamine Receptor Agonist: qHTS. D(3) dopamine receptor (Homo sapiens), P35462. D3R DiscoveRx beta-arrestin cells, luminescence, 90 min. max activation, %. 410,000 compounds, 0.58% hits. AID 652048, 2013; in the data active = max activation above about 30%; note: 0% is about no effect
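Agonist-mode cell screen: cells plated at 1500/well and incubated overnight at 37 °C, then exposed to library compounds for 90 min at 37 °C. Detection reagent was added for 30–60 min at room temperature, and luminescence was read.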
IL-1B inflam inh: qHTS for Inhibitors of Inflammasome Signaling: IL-1-beta AlphaLISA Primary Screen; THP-1 LPS/ATP IL-1B secretion, AlphaLISA, 16 h; hits give low values; activity change, % at 57.5 µM; 360,000 compounds, 4.7% hits; in the data active = activity change below about -50%; inconclusive = mostly about -30% to -49%; note: % is set by controls: 0 for no effect and ±100 for the full control effect
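THP-1 cells pretreated 1 hr with compounds (up to 57.5 uM final), then stimulated with LPS (250 ng/mL final) plus ATP (1.25 mM final); secreted IL-1B measured by AlphaLISA after 16 hr, decreased signal indicating inhibition.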
ClpP mod: qHTS Assay for Activators of ClpP | ATP-dependent Clp protease proteolytic subunit (Bacillus subtilis (strain 168)), P80244 | purified B. subtilis ClpP, FRET peptide cleavage, 20 min | Potency, µM (top dose mostly 57.5 µM), for the others: at the top dose activity change, negative = active | 340,000 compounds, 1.9% hits; active = well fitted falling curve with a large enough effect; inconclusive = small, poorly fitted or top-dose-only effect; inactive = no such curve, though single readings can be large or run the other way; note: potency is the fitted concentration of half-maximal effect; the source files actives as falling curves though it sought activators and does not explain the sign; nearly all actives have a fitted effect of over 65% in size
Target sequence (P80244 whole entry, looked up): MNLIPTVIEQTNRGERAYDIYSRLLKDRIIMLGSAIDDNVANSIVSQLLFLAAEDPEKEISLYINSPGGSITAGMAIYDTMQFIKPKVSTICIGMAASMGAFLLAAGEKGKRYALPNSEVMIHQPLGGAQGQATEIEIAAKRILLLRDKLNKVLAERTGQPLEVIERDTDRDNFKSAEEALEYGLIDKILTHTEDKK
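FRET quenching reversal measured ClpP activation: 10 microg/mL B. subtilis ClpP at pH 8 with the FRET-FV decapeptide, read at 430 nm after 320 nm excitation. The 20-min minus 0-min signal was scaled between DMSO/no-enzyme wells and ADEP (5.8 microM final).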
DT40 TDP1 CPT: qHTS for Inhibitors of human tyrosyl-DNA phosphodiesterase 1 (TDP1): qHTS in cells in presence of CPT; chicken DT40 Tdp1-/-;hTDP1 cells + 20 nM CPT, ATP luminescence, 48 h; Potency, µM (top dose mostly 46.2 µM), inactives show top-dose activity change, negative = growth inhibition, most hits filed as inhibitors; 420,000 compounds, 12% hits; note: potency is the fitted concentration of half-maximal effect; % is set by controls: 0 for no effect and ±100 for the full control effect; nearly all actives have a fitted effect of over 55% in size
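Chicken DT40 Tdp1-/- cells complemented with human TDP1, 400 cells/well, exposed to compounds plus 20 nM camptothecin for at least 48 h at 37 C; viability read as ATP content by CellTiter-Glo luminescence.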
Starred values were filed as active, the others as inactive; ! = a repeat was not active. This is a sample that favours compounds with a hit; in the whole collection about 21% have one here. Unless noted, calls come from the whole dose curve; as a rule, active = well fitted inhibition curve with a large enough effect; inconclusive = small, poorly fitted or top-dose-only effect; inactive = flat fitted curve, though single readings scatter.

What do the screens show for `O=P(O)(Oc1ccccc1)c1ccccc1`?
DT40 TDP1 no CPT: -13%; DRD3 antagonist: -4; DRD3 agonist: -13; IL-1B inflam inh: 0; ClpP mod: 1%; DT40 TDP1 CPT: -14%

How did CCOC(=O)C(O)(c1ccc(NC(=S)NC(=O)c2ccc(Cl)cc2Cl)c(C)c1)C(F)(F)F (stereo unspecified) do in these assays?
DT40 TDP1 no CPT: 12µM*; DRD3 antagonist: -11; DRD3 agonist: 14; IL-1B inflam inh: -54*; ClpP mod: -2%; DT40 TDP1 CPT: inconclusive

How did COC(=O)C1=C(c2ccc(OCc3ccccc3)cc2)C[C@@H]2CC[C@H]1N2C do in these assays?
DT40 TDP1 no CPT: 23µM*; DRD3 antagonist: -20; DRD3 agonist: -8; IL-1B inflam inh: -14; ClpP mod: 0%; DT40 TDP1 CPT: 16µM*

How did CCCCOC1NC(=O)NC(=O)C1(F)C(=O)OCC (stereo unspecified) do in these assays?
DT40 TDP1 no CPT: inconclusive; DRD3 antagonist: 10; DRD3 agonist: 9; IL-1B inflam inh: 24; ClpP mod: -2%; DT40 TDP1 CPT: inconclusive

What do the screens show for `O=C1c2ccccc2C2(c3ccc(Cl)cc3)NCCN12` (stereo unspecified)?
DT40 TDP1 no CPT: -16%; DRD3 antagonist: 16; DRD3 agonist: 2; IL-1B inflam inh: -53*; ClpP mod: 0%; DT40 TDP1 CPT: 4%

Results for Clc1cc(I)cc(Cl)c1NC1=NCCN1 ?
DT40 TDP1 no CPT: -5%; DRD3 antagonist: -29; DRD3 agonist: -4; IL-1B inflam inh: 6; ClpP mod: 2%; DT40 TDP1 CPT: -4%

Results for Cc1nn(Cc2ccc(Cl)cc2Cl)c(Cl)c1C(=O)NC1CCCc2ccccc21 (stereo unspecified) ?
DT40 TDP1 no CPT: 12µM*; DRD3 antagonist: 40; DRD3 agonist: 5; IL-1B inflam inh: 25; ClpP mod: -2%; DT40 TDP1 CPT: 16µM*

Results for CN1CCCC(C(=O)c2ccccc2)C1 (stereo unspecified) ?
DT40 TDP1 no CPT: 2%; DRD3 antagonist: -22; DRD3 agonist: 16; IL-1B inflam inh: -9; ClpP mod: 0%; DT40 TDP1 CPT: -11%

What do the screens show for `CN1CCC(O)(c2ccccc2)C(C(=O)c2ccccc2)C1` (stereo unspecified)?
DT40 TDP1 no CPT: 18µM*; DRD3 antagonist: -30; DRD3 agonist: -2; IL-1B inflam inh: -21; ClpP mod: 0%; DT40 TDP1 CPT: 9.2µM*

What do the screens show for `Cc1ccc2nc(-c3ccc(CN4CCC(n5c(=O)[nH]c6ccccc65)CC4)cc3)c(-c3ccccc3)nc2c1`?
DT40 TDP1 no CPT: 12µM*; DRD3 antagonist: -28; DRD3 agonist: -13; IL-1B inflam inh: -74*; ClpP mod: -13%; DT40 TDP1 CPT: 8.2µM*

How did NCC(N)C(=O)c1ccccc1 (stereo unspecified) do in these assays?
DT40 TDP1 no CPT: -8%; DT40 TDP1 CPT: -6%

How did CC(C)Cc1nc2cccnc2n1C1CCNCC1 do in these assays?
DT40 TDP1 no CPT: -14%; DRD3 agonist: 6; ClpP mod: -3%; DT40 TDP1 CPT: -28%

Compound activity deposited in PubChem by National Center for Advancing Translational Sciences (NCATS).
